HCV inhibitor: blocks hepatitis C virus. actives 3.4% (n = 340,000). Huh7.5.1 HCVcc-Cre infection, luciferase reporter, 44 h. Potency, µM (doses to about 41.8 µM), inactives show at the top dose activity change, negative = inhibition, most hits filed as inhibitors. AID 651820; note: potency is the fitted concentration of half-maximal effect
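A cell-based infection assay in which seeded cells (1,000 per well) receive test compound after 4 h, are inoculated with HCVcc-Cre at approximately 0.5 moi, and are incubated 44 h before luminescence detection.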
MARV entry inh: blocks Marburg virus binding to or entry into cells; Marburg virus pseudotyped entry inhibition, cell reporter; Potency, µM (top dose mostly 37.8 µM), for the others: at the top dose activity change, negative = inhibition, most hits filed as inhibitors; actives 1.8% (n = 300,000); calls by dose curve; tested in HEK293 cells; note: potency is the fitted concentration of half-maximal effect
HCMV antiviral: human cytomegalovirus inhibition; activity change, negative = inhibition, % at 57.5 µM; HFF cells, HCMV-luciferase reporter, 72 h; active compounds read low; AID 1259415; actives 4.5% (n = 410,000); in the data active = activity change below about -60%; inconclusive = no clear call, values can overlap the other calls; inactive = above about -39%
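Two compound doses tested in HFFs infected with HCMV-luciferase, MOI 1 PFU/cell, 72 h at 37C. Lysate luminescence read with OneGlo; data normalized against buffer-only and 10uM Salinomycin inhibitor controls.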
Giardia FBPA inh: inhibitors of Giardia lamblia fructose-1,6-bisphosphate aldolase. Potency, µM (top dose mostly 59.6 µM), without a hit: at the top dose activity, negative = inhibition, hits mostly inhibitors. purified Giardia FBPA. actives 0.71% (n = 290,000). A8B2U2; note: potency is the fitted concentration of half-maximal effect; nearly all actives have a fitted effect of over 55% in size
Target sequence (A8B2U2 whole entry, looked up): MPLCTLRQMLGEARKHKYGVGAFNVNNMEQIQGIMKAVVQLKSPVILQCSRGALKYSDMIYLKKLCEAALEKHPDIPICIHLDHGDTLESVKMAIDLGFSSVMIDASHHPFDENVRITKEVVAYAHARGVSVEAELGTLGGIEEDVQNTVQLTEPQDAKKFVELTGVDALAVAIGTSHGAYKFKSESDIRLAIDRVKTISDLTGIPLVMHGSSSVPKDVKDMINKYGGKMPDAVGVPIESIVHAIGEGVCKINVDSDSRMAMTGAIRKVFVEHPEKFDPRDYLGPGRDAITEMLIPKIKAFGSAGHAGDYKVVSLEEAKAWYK
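Giardia FBPA (40 nM reagent) was preincubated 10 min at RT with compound (up to 57.5 uM final), then substrate plus GAPDH/TPI/NAD/arsenate coupling system with diaphorase/resazurin was added; resorufin fluorescence (525/598 nm) was read after 20 min.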
Lassa entry inh: Lassa virus entry inhibition. Lassa virus pseudotype entry inhibition, cell reporter. Potency, µM (highest dose often 37.9 µM), without a hit: at the highest dose activity change, negative = inhibition, hits mostly inhibitors. actives 1.2% (n = 300,000); calls by dose curve; tested in HEK293 cells; note: potency is the fitted concentration of half-maximal effect; nearly all actives have a fitted effect of over 50% in size
FMDV antiviral: foot and mouth disease virus antiviral activity; FMDV antiviral cell-based qHTS; Potency, µM (top dose mostly 57.9 µM), for the others: at the highest dose activity change, negative = inhibition, most hits filed as inhibitors; actives 1.2% (n = 410,000); calls by dose curve; tested in HEK293T cells; note: read-out not given here; potency is the fitted concentration of half-maximal effect; nearly all actives have a fitted effect of over 45% in size
Active calls of the source: *; [ ] = remark or other dose. In the library only some 8.3% were active in any assay of this set; here they are far more common. Unless noted, calls come from the whole dose curve; as a rule, active = well fitted curve in the direction sought with a large enough effect; inconclusive = small, poorly fitted or top-dose-only effect, or another doubt; inactive = no such curve, though single readings can be large; an effect the other way counts as inactive or inconclusive. % is set by controls: 0 for no effect and ±100 for the full control effect.

What do the screens show for `CCC1(C2CCN(C(=O)c3cc(C)cc(C)c3)CC2)NC(=O)N(CCc2scnc2C)C1=O` (centres undefined)?
FMDV antiviral: -9.3%

Results for CCCNC(=O)c1nnc2n1CCN(C(=O)CCc1ccccc1)C2 ?
HCMV antiviral: -9.9

What do the screens show for `COc1cccc(C(C)(O)c2nc(-c3ccc(OC)nc3)cs2)c1` (centres undefined)?
HCMV antiviral: -61.7*; FMDV antiviral: inconclusive

What do the screens show for `COc1ccc(NC(=O)CSC2=Nc3ccccc3C3=NC(CCC(=O)NCc4ccco4)C(=O)N23)cc1` (centres undefined)?
HCMV antiviral: -37.4; Lassa entry inh: 22.3%[46.1 µM]; FMDV antiviral: inconclusive

How did COc1ccc(Nc2nc(N3CCOCC3)nc(N3CCOCC3)n2)cc1Cl do in these assays?
HCV inhibitor: 10µM*; MARV entry inh: inconclusive; HCMV antiviral: 18.3; Giardia FBPA inh: 1.2%; Lassa entry inh: -19.9%; FMDV antiviral: -28.1%

How did COc1ccccc1NC(=O)C1=C(C)Nc2ncnn2C1c1ccc[nH]1 (centres undefined) do in these assays?
HCMV antiviral: 3.4; Lassa entry inh: 2.2%[46.1 µM]; FMDV antiviral: -11.6%

What do the screens show for `C/C(CCN1CCc2nc(-c3ccccc3)c(-c3ccccc3)cc2C1)=N\O[C@@H](C)CN1CCCCc2nc(C)c(C)cc21`?
Giardia FBPA inh: 1.4%[12.9 µM]

Results for Cc1ccc(N=Nc2cc(C)ccc2O)c(C)c1 ?
HCV inhibitor: 7.2%; HCMV antiviral: -6.6; Giardia FBPA inh: 1.6%; FMDV antiviral: 72.8%

How did CC(C)(C)c1ccc(/C=N/Nc2ccc(C(=O)O)cc2)cc1 do in these assays?
HCV inhibitor: 5.9%; MARV entry inh: 3.66µM*; HCMV antiviral: -76.0*; Giardia FBPA inh: 10.9%; Lassa entry inh: 2µM*; FMDV antiviral: 7.08µM*

What do the screens show for `CN(C)CCCN1c2ccccc2Sc2ccc(C(F)(F)F)cc21`?
HCV inhibitor: inconclusive; MARV entry inh: 6.31µM*; HCMV antiviral: inconclusive; Giardia FBPA inh: -6.0%; Lassa entry inh: 20.6µM*; FMDV antiviral: -13.9%

Results for O=C(O)c1cccc2c1C(=O)c1ccc(-c3ccc(F)cc3OCc3ccccc3)cc1S2(=O)=O ?
HCV inhibitor: -6.4%[8.37 µM]; FMDV antiviral: 39.0%

How did O=C(OCc1cnc(Cl)s1)c1ccccc1Cl do in these assays?
HCV inhibitor: 14.5%; MARV entry inh: 4.9%; HCMV antiviral: 75.3; Giardia FBPA inh: -9.8%; Lassa entry inh: 8.6%; FMDV antiviral: 4.5%

Results for O=C(C1CCC(CNS(=O)(=O)c2ccc(Br)s2)CC1)N1CCN(c2ccccc2)CC1 (centres undefined) ?
MARV entry inh: 2.7%[46.1 µM]; HCMV antiviral: -1.4; Lassa entry inh: -0.3%[46.1 µM]; FMDV antiviral: inconclusive

Results for C#Cc1cccc(Nc2nc(NCCOC)nc3ccsc23)c1 ?
HCMV antiviral: 13.6; FMDV antiviral: inconclusive

What do the screens show for `Cc1ccc(-c2nn(C)c(=O)c3ccccc23)cc1CNC(=O)/C=C/c1ccccc1`?
HCV inhibitor: -52.5%; MARV entry inh: inconclusive; HCMV antiviral: -13.7; Giardia FBPA inh: 18.4%; Lassa entry inh: 20.6µM*; FMDV antiviral: -24.9%

Results for Oc1ccc(N=Nc2c(O)ccc3ccccc23)cc1 ?
HCV inhibitor: 14.1µM*; MARV entry inh: inconclusive; HCMV antiviral: -8.5; Giardia FBPA inh: inconclusive; Lassa entry inh: inconclusive

What do the screens show for `COc1ccc(OCC(=O)Nc2ccc(C)cc2)cc1`?
HCV inhibitor: 1.7%; MARV entry inh: -3.1%; HCMV antiviral: -96.6*; Giardia FBPA inh: -0.4%; Lassa entry inh: -10.8%; FMDV antiviral: 31.3%

Results for CC(C)Cc1ccc([C@@H](C)C(=O)NS(C)(=O)=O)cc1 ?
Giardia FBPA inh: 17.7%

How did Oc1ccccc1-n1c(-c2ccccc2)ccc1-c1ccccc1 do in these assays?
HCV inhibitor: inconclusive; HCMV antiviral: -76.4*; Giardia FBPA inh: -16.0%; FMDV antiviral: inconclusive

How did O=C1C=C[C@@H](O)[C@H]2[C@@H]3C(=O)N(c4cccc(Oc5ccccc5)c4)C(=O)[C@@H]3CC[C@H]12 do in these assays?
Giardia FBPA inh: 1.5%[12.9 µM]

How did COc1cc(C(=O)O/N=C(\N)Cc2ccc([N+](=O)[O-])cc2)cc(OC)c1OC do in these assays?
HCV inhibitor: inconclusive; MARV entry inh: 2.51µM*; HCMV antiviral: inconclusive; Giardia FBPA inh: 1.3%; Lassa entry inh: 3.16µM*; FMDV antiviral: inconclusive

Results for Clc1ccc(Oc2nc3ccccc3n3cccc23)cc1 ?
HCV inhibitor: inconclusive; MARV entry inh: -6.2%; HCMV antiviral: 8.5; Giardia FBPA inh: -1.2%; Lassa entry inh: -0.5%; FMDV antiviral: inconclusive

How did CC(C)CC(=O)NC(=S)Nc1ccc(S(=O)(=O)Nc2nccs2)cc1 do in these assays?
HCV inhibitor: 22.8%; MARV entry inh: 10.5%; HCMV antiviral: -70.6*; Giardia FBPA inh: 11.0%; Lassa entry inh: -12.6%; FMDV antiviral: 73.4%

How did CCOC(=O)c1c(-c2ccccc2)[nH]c2ccc(O)cc12 do in these assays?
HCV inhibitor: 11.2µM*; MARV entry inh: inconclusive; HCMV antiviral: -11.9; Giardia FBPA inh: 1.1%; Lassa entry inh: -6.9%; FMDV antiviral: inconclusive

Results for Cc1ccc(C(=O)N/C(=C\c2ccc(-c3ccc(Cl)cc3)o2)C(=O)NCCCN(C)C)cc1 ?
HCV inhibitor: inconclusive; MARV entry inh: 6.31µM*; HCMV antiviral: -71.6*; Giardia FBPA inh: 0.5%; Lassa entry inh: inconclusive; FMDV antiviral: -22.5%

How did CCOCCCNC(=O)c1cc(Cl)c(NC(=O)C2=C(C)OCCS2)cc1OC do in these assays?
HCV inhibitor: inconclusive; MARV entry inh: 6.1%[46.1 µM]; HCMV antiviral: -80.1*; Giardia FBPA inh: -5.4%; Lassa entry inh: inconclusive; FMDV antiviral: -1.1%

How did C=C(C)C[C@@]1(c2ccccc2)Oc2ccccc2C2=NCCN=C21 do in these assays?
MARV entry inh: -20.7%[14.2 µM]

What do the screens show for `[N-]=[N+]=NC(c1ccccc1)C(NC(=O)c1cc(C(F)(F)F)cc(C(F)(F)F)c1)c1ccccc1` (centres undefined)?
HCMV antiviral: inconclusive; FMDV antiviral: 25.1µM*

Results for O=C1CCCC=C1[C@@H](O)CCOC(c1ccccc1)(c1ccccc1)c1ccccc1 ?
MARV entry inh: 28.7%[14.2 µM]; Giardia FBPA inh: 2.1%

What do the screens show for `CCOc1cc(NC(=O)c2ccco2)c(OCC)cc1NC(=O)Cc1cccc(OC)c1`?
HCV inhibitor: 12.6µM*; MARV entry inh: 2.7%; HCMV antiviral: -33.2; Giardia FBPA inh: inconclusive; Lassa entry inh: inconclusive; FMDV antiviral: -13.3%

Results for CN(C)c1ccc(/C=C2\SC(=O)N(CCc3nnc(N)s3)C2=O)cc1 ?
HCV inhibitor: -18.2%; MARV entry inh: 1.12µM*; HCMV antiviral: inconclusive; Giardia FBPA inh: 1.3%; Lassa entry inh: inconclusive; FMDV antiviral: -59.7%

What do the screens show for `Cc1ccc(S(=O)(=O)Nc2ccc(-c3csc(-c4ccccc4)n3)cc2)cc1`?
HCV inhibitor: 10µM*; MARV entry inh: -22.5%; HCMV antiviral: -35.2; Giardia FBPA inh: 0.2%; Lassa entry inh: inconclusive; FMDV antiviral: -5.8%

Bioassay records from PubChem BioAssay.
